Here are results for 14 compounds from PubChem BioAssay (NCATS).

Where “and” joins values, the source holds several entries; their conditions need not be identical. Equal entries are not always repeated. Values without a mark were called inactive. Records with an inconclusive call do not appear. Calls of active or inactive are those of the source. Unless noted, calls follow the shape of the dose curve; as a rule, active = well fitted curve in the direction sought with a large enough effect; inconclusive = small, poorly fitted or top-dose-only effect, or another doubt; inactive = no such curve, though single readings can be large; an effect the other way counts as inactive or inconclusive.

The nature of assay [1]: AP1 Signaling Pathway (AID 357; active = well fitted curve in either direction with a large enough effect, not every such curve was filed as active;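 also: ME-180 reporter cells stimulated with EGF at its EC50 level; % is scaled to controls: 0 for no effect and ±100 for the full control effect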). The note with it: ME-180 AP-1-bla reporter, EGF-induced, beta-lactamase ratio, 5 h. In short, it runs like this:
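AP-1-bla ME-180 cells, Opti-MEM + 0.5% dialyzed FBS, plated overnight 37 °C. Cpd titration + EC50 EGF, 5 h 37 °C. CCF4 2.5 h RT; ex 405, em 460/530 ratio → %activity, AC50.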

Assay [2] can be described thus: NFAT Signaling Pathway (AID 444; active = well fitted curve in either direction with a large enough effect, not every such curve was filed as active;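 also: carbachol stimulus at about its EC50 of 1 µM final; % is scaled to controls: 0 for no effect and ±100 for the full control effect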). The note with it: Jurkat NFAT-bla M1, carbachol, beta-lactamase ratio, 5 h. In a few lines: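 Jurkat cells carrying an NFAT-driven β-lactamase reporter and co-transfected muscarinic M1 receptor were treated with compound plus carbachol (1 uM final, an EC50 level) for 5 h at 37 °C. CCF4 loading followed for 1 h at RT; 460/530 nm ratio gave %activity.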

Assay [3] in a line: Stat Signaling Pathway (AID 446; active = well fitted curve in either direction with a large enough effect, not every such curve was filed as active;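 also: ME-180 cervical cancer cells given 40 pM IL-6 alongside compound; SIE-controlled beta-lactamase reporter measured as 460/530 nm FRET emission ratio; % is scaled to controls: 0 for no effect and ±100 for the full control effect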). The note with it: ME-180 (cervical carcinoma) SIE beta-lactamase reporter, IL-6 stimulated, 5 h. In a few lines:
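Overnight-plated ME-180 cells bearing a STAT Inducible Element beta-lactamase reporter; 5 h co-exposure to compound and 40 pM IL-6; values normalized to 300 pM IL-6 and 125 nM JAK inhibitor controls.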

Assay [4] has as its target Guanine nucleotide-binding protein G(i) subunit alpha-1 (Homo sapiens) (UniProt P63096). Put plainly: qHTS Assay for Inhibitors of RGS12 GoLoco Motif Activity (Green Fluorophore) (AID 879).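 Also: 0% = labeled peptide with Gαi1 and full inhibition = labeled peptide alone without protein; negative values mean loss of peptide binding seen as reduced polarization.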 In a few lines:
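A drop in FITC polarization marked displacement of the FITC-tagged RGS12 GoLoco peptide (10 nM) from Gαi1 (50 nM). Compounds were incubated 10 min at room temperature in Tris pH 7.5 buffer containing 150 mM NaCl, 0.1 mM GDP and 0.05% NP40; unlabeled peptide titration served as control.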
In general terms: Quantitative high-throughput screening tests each substance at several concentrations.

The nature of assay [5]: qHTS Assay for Identification of Small Molecule Agonists for Thrombopoietin (TPO) Signaling Pathway (AID 917). Also: % is scaled to controls: 0 for no effect and ±100 for the full control effect. In a few lines: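 Stimulation at the TPO EC50 (26 pM final) was used to detect activators. Ba/F3 mouse cells bearing human TPO receptor and a luciferase reporter under the Glycoprotein IIb promoter were exposed to compounds for 24 hrs at 37 C.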
The target of assay [6] is Pyruvate kinase (Leishmania mexicana) (UniProt Q27686). Put plainly: qHTS Validation Assay for Inhibitors of Leishmania Mexicana Pyruvate Kinase (AID 945).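 Also: 0% = DMSO only neutral control wells.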 In a few lines:
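Eight-point qHTS titrations; enzyme 0.2 nM LmPYK (E451W mutant); substrates 0.5 mM PEP, 0.1 mM ADP; 7 mM MgCl2; 1 h room temperature; PKLight luminescence normalized to neutral control.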

In assay [7] the target is Alpha-galactosidase A (Homo sapiens) (UniProt P06280). Put plainly: Counterscreen for Glucocerebrosidase Inhibitors: qHTS Assay for Human alpha-Galactosidase at pH 4.5 (AID 992). Also: 0% is about no effect. In a few lines:
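Each compound is preincubated briefly with 2 nM enzyme before substrate addition (80 uM); plates then sit 20 min at ambient temperature, are quenched with 1M NaOH/1M glycine, and read fluorometrically.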
(In general: The purpose of a counterscreen is to sort out artefacts and off-target activity.)

Assay [8] has as its target alpha-glucosidase (Oryza sativa, rice) (UniProt Q653V4). Put plainly: Counterscreen for Glucocerebrosidase Inhibitors: qHTS Assay for Rice alpha-Glucosidase at pH 5.0 (AID 997).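 Also: 0% = full activity with enzyme and -100% = basal without enzyme.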 In short, it runs like this:
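Endpoint fluorogenic assay at pH 5.0: compounds (0.7 nM to 77 uM) titrated against 4 nM rice enzyme and 400 uM 4-MU-alpha-glucoside for 20 min at room temperature; NaOH/glycine stop, read ex 365/em 440 nm, Hill-fitted AC50.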

Assay [9] addresses Cytochrome P450 3A4 (Homo sapiens) (UniProt P08684). The experiment in a line: qHTS Assay for Activators of Cytochrome P450 3A4 (AID 885). Also: nearly all actives have a fitted effect of over 65% in size. In short, it runs like this:
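Using 20nM recombinant human CYP3A4 in potassium phosphate (200mM), substrate Luciferin-PPXE at 25uM, luminescent luciferin detection followed a 60-min RT NADPH reaction; data scaled to 57 uM ketoconazole.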

The target of assay [10] is Cytochrome P450 1A2 (Homo sapiens) (UniProt P05177). The experiment in a line: p450-cyp1a2 (AID 410; calls by dose curve;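 also: -100% = full effect of reference inhibitor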). In short, it runs like this: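 Luminescent demethylation readout: Luciferin-ME (100uM, equal to Km) turned over by 20nM CYP1A2 for 60 min at room temperature after NADPH regeneration addition, following 10 min compound preincubation. Normalization used 57 uM furafylline as full inhibition.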
Cytochrome P450 1A2 (Homo sapiens), sequence (P05177 whole entry, looked up): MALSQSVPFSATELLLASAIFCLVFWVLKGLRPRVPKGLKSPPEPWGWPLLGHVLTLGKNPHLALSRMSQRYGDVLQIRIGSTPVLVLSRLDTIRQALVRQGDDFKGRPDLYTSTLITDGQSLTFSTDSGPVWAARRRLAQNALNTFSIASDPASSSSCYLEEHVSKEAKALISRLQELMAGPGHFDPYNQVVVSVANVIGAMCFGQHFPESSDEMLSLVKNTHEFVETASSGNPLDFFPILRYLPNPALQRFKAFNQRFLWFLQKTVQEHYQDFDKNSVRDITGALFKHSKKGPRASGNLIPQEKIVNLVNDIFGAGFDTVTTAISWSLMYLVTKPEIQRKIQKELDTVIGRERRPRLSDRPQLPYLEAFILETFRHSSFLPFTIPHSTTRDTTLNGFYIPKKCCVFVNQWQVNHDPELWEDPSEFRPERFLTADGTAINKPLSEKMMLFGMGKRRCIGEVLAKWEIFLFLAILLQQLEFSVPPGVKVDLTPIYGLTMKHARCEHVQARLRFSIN

Assay [11] deals with Cytochrome P450 2D6 (Homo sapiens) (UniProt P10635). The experiment in a line: qHTS Assay for Inhibitors and Substrates of Cytochrome P450 2D6 (AID 891). Also: potency is read from the fitted curve at half-maximal effect; nearly all actives have a fitted effect of over 60% in size. In a few lines:
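Luminescent read-out of luciferin formed by 5 nM human CYP2D6 demethylating 30 uM Luciferin-ME EGE (Km level) over 60 min at room temperature after NADPH regeneration addition. Data normalized to full inhibition by 1.43 uM quinidine.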

The nature of assay [12]: Primary qHTS for inhibitors of nuclear receptor binding SET domain protein 2 (NSD2) in an isogenic RCH-ACV NSD2 p.E1099K mutant (9B) (AID 1645876). Also: potency is read from the fitted curve at half-maximal effect; nearly all actives have a fitted effect of over 70% in size.
Assay [13] can be described thus: Primary qHTS for inhibitors of nuclear receptor binding SET domain protein 2 (NSD2) in an RCH-ACV wild type WT cells (2C) (AID 1645877). Also: potency is read from the fitted curve at half-maximal effect; nearly all actives have a fitted effect of over 70% in size.
Assay [14] addresses Phospholipid hydroperoxide glutathione peroxidase GPX4 (Homo sapiens) (UniProt P36969). Put plainly: Primary qHTS Assay for Inhibitors of Recombinant Selenoprotein Glutathione Peroxidase 4 (GPX4) (AID 1845192). Also: % is scaled to controls: 0 for no effect and ±100 for the full control effect; nearly all actives have a fitted effect of over 65% in size. The following applies: outcome: dose series up to 50 µM unless noted. In short, it runs like this:
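qHTS, GR-coupled: GPX4 200 nM + cpd 30 min RT → GSH 1 mM, NADPH 0.5 mM, GR 100 nM → CHP 0.5 mM start; fluor 340/450 at t0 and t15 min; no-enzyme wells as control.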

A short description of assay [15]: qHTS for Inhibitors of Plasmodium falciparum (HB3) proliferation (AID 504318).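 Also: 0% = DMSO vehicle and -100% = artemisinin control; nearly all actives have a fitted effect of over 60% in size.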 In short, it runs like this: (§1)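 Parasite growth measured as SYBR Green DNA fluorescence (ex 485, em 535 nm) after overnight lysis following 72 h culture at 37 °C, 0.3% parasitemia, 2.5% hematocrit. Values normalized against DMSO and 0.29 uM artemisinin controls, with plate-stack correction.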

Assay [16] is described as follows: qHTS for Inhibitors of Plasmodium falciparum (CP250) proliferation (AID 504320).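 Also: plate controls were DMSO vehicle for no effect and 0.29 µM artemisinin control for full effect.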 In a few lines:
as §1

Guanine nucleotide-binding protein G(i) subunit alpha-1 (Homo sapiens), sequence (P63096 whole entry, looked up): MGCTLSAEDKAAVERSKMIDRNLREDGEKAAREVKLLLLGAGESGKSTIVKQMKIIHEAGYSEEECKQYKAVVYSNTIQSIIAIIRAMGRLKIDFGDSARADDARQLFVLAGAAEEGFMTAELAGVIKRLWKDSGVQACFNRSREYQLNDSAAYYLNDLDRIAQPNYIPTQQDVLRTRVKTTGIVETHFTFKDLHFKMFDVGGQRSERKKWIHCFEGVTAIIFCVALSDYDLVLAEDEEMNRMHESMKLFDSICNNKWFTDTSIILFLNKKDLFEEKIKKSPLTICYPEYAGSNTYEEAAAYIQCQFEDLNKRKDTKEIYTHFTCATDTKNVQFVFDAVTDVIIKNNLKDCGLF
Pyruvate kinase (Leishmania mexicana), sequence (Q27686 2-499 E452W): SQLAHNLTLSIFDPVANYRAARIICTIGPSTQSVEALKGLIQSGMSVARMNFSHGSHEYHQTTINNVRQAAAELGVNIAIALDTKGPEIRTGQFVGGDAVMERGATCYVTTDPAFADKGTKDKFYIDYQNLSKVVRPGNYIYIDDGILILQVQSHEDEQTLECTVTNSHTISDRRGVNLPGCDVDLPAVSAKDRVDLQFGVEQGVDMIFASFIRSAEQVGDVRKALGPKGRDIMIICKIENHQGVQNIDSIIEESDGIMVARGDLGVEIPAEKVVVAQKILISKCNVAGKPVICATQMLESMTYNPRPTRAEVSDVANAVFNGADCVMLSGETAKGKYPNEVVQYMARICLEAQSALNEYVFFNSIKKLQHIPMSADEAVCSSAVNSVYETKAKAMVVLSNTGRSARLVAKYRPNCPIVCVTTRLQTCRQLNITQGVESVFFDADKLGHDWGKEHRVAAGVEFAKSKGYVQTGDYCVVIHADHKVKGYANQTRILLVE
Alpha-galactosidase A (Homo sapiens), sequence (P06280 whole entry, looked up): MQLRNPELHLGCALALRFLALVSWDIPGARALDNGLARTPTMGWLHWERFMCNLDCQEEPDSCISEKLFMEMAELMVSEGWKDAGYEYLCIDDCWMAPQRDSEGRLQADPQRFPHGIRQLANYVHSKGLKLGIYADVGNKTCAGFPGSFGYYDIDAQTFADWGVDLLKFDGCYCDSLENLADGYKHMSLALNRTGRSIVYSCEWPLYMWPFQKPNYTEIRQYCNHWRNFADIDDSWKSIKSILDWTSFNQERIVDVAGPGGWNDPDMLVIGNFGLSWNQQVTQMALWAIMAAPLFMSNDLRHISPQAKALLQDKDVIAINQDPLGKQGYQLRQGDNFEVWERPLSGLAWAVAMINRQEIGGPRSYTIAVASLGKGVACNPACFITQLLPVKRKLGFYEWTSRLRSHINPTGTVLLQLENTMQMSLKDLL
Cytochrome P450 2D6 (Homo sapiens), sequence (P10635 whole entry, looked up): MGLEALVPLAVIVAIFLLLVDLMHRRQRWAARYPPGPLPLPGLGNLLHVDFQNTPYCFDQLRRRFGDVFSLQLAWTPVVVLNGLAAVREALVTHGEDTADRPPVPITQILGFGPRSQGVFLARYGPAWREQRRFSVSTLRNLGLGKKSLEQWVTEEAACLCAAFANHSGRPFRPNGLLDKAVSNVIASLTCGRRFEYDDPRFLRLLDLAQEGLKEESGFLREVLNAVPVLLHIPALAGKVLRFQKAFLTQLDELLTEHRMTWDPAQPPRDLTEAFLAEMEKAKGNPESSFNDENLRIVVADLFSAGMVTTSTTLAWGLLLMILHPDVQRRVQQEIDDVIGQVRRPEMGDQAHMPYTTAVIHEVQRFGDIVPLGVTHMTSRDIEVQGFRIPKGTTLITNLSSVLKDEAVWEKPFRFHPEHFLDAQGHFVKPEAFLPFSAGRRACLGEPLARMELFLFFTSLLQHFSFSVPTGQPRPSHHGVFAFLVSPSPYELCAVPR
Cytochrome P450 3A4 (Homo sapiens), sequence (P08684 whole entry, looked up): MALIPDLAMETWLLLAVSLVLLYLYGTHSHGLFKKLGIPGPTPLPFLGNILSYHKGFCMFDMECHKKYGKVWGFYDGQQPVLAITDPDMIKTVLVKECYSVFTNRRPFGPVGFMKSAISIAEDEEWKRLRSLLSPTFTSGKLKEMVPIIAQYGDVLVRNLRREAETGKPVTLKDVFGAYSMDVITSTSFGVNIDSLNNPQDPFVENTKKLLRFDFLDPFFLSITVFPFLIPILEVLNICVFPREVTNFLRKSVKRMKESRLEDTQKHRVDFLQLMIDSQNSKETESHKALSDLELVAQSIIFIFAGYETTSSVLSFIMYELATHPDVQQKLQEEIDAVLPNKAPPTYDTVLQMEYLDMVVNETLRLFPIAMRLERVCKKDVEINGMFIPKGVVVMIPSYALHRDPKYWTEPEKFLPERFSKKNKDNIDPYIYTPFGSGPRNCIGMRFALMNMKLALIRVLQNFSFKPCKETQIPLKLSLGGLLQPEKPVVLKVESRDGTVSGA
Phospholipid hydroperoxide glutathione peroxidase GPX4 (Homo sapiens), sequence (P36969 whole entry, looked up): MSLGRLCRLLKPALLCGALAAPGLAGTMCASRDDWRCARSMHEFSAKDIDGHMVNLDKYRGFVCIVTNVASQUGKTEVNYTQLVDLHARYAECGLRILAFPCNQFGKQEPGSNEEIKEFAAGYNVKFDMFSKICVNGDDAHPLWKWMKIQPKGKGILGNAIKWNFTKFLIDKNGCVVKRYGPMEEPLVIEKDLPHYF

As to `CC(C)(C)NC[C@H](O)c1ccc(O)c(CO)c1`, the activity change, negative = inhibition in [1] (at 17.2 µM (top of the series)) is -9.06%; in [1] (at 38 µM (top of the series)) it was -4.2% and -6.86%; in [2] (at 17.2 µM (top of the series)), -10.8%; in [2] (at 38 µM (top of the series)) it was 0.545% and 8.74%. Also, the activity, negative = inhibition in assay [3] (at 17.2 µM (top of the series)) is 16.1%; in [3] (at 38 µM (top of the series)), -5.91% and -0.604%. Also, the compound was called inactive in assay [4], in assay [7] and in assay [8]. Also, the Potency result in [5] and in [6] was “inactive” in each case.
`Cc1cc(C)c(S(=O)(=O)Nc2cccc(C(F)(F)F)c2)c(C)c1`: the Potency entry in assay [9] is “inactive”.
On to `C[C@]12CC3CC(N)(C1)C[C@@](C)(C3)C2`, for which the results for the activity change, negative = inhibition in [1] (at 38 µM (top of the series)) and in assay [2] (at 38 µM (top of the series)) were 19.1% and -5.02%, respectively. Moreover, the Potency result in assay [10], in [5] and in assay [6] was “inactive” in each case. Moreover, the compound was called inactive in [4], in [7] and in assay [8]. The Potency in assay [11] is 0.316 µM (active).
Regarding `N[C@H](C(=O)O)C1[C@H](C(=O)O)[C@H]1C(=O)O` (stereo partly drawn), in assay [11], the Potency is 7.94 µM (active).
Regarding `COc1cc(N)c(Cl)cc1C(=O)OCCCN1CCCCC1`, the Potency entry in assay [10] and in assay [9] was “inactive” each time. Also, in assay [11], the Potency was 0.126 µM (active).
As for `O=C(CCCCCCC(=O)Nc1ccc(C2OC(CSc3nc(-c4ccccc4)c(-c4ccccc4)o3)CC(c3ccc(CO)cc3)O2)cc1)NO` (stereo not drawn), the Potency in assay [12] was 5.15 µM (active); in assay [13], 3.65 µM (active). The Potency result in assay [14] is “inactive”.
`CCOC(=O)CN1C(=O)NC(CCc2ccccc2)C(C(=O)OC)=C1C` (stereo not drawn): the Potency result in assay [15] and in assay [16] was “inactive” each time.
On to `O=C1Nc2cccc(Br)c2[C@@]12O[C@H](COc1ccccc1)CC1=CCCC12` (stereo partly drawn), for which the Potency result in [15] and in assay [16] was “inactive” throughout.
On to `COCCN1C(=O)CC[C@@]23C1=NC(C(=O)OC)=C(C(=O)OC)[C@@H]2N(C)c1ccccc13`, for which the Potency result in assay [15] was “inactive”.
For the compound `COC(=O)N[C@@H](c1cccs1)C(C(C)=O)C(=O)OC` (stereo partly drawn), the Potency entry in [15] and in assay [16] was “inactive” each time.
For the compound `CCN1C(=O)NC(c2ccco2)C(C(C)=O)=C1C` (stereo not drawn), the Potency result in assay [15] and in [16] was “inactive” each time.
Consider `COCCN1C(=O)NC(c2cccc(F)c2)C(C(=O)OC)=C1C` (stereo not drawn), for which the Potency result in [15] and in [16] was “inactive” in each case.
As to `COC(=O)N[C@H](C(C(=O)OC)=C(C)NCc1ccccc1)c1cccs1`, the Potency result in assay [15] and in assay [16] was “inactive” each time.
In the case of `CCN1C(=NCc2ccco2)N[C@@H](CCc2ccccc2)[C@H](C(=O)OC)[C@H]1C`, the Potency entry in assay [15] and in assay [16] was “inactive” each time.
